Test results from PubChem BioAssay AID1209 (Sanford-Burnham Center for Chemical Genomics, 2008).
Among all 190,000 compounds or so, about 810 (0.43%) were called active. This is one part of a sample in which actives are shown more often than they occur. A number with no mark means an inactive call. Cut-off read from the data, not from the text of the source: active = inhibition above about 50%; inactive = the rest.

Each compound was assayed against Mannose-6-phosphate isomerase (Homo sapiens) (UniProt P34949) (assay: MPI enzyme activity inhibition – biochemical, fluorescence intensity, coupled assay, primary screen (AID 1209;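 note: plate controls were DMSO vehicle for no effect and wells lacking substrate for full effect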)). Details: purified PMI enzyme, at 20 µM, hits give high values.
Chain of Mannose-6-phosphate isomerase (Homo sapiens) (P34949 whole entry, looked up): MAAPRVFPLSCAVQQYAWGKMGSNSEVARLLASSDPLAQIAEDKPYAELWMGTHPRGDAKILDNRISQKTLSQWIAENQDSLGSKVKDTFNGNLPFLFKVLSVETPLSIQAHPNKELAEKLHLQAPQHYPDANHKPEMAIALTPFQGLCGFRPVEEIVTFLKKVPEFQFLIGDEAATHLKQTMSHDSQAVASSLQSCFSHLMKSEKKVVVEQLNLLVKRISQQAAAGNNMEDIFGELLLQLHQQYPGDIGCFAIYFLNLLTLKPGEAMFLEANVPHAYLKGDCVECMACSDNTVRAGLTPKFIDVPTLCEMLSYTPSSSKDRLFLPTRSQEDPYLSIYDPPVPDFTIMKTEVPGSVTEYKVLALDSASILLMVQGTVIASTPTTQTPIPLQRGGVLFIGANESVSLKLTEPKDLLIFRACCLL

Structure (SMILES) | inhibition
O=C(C1CCCN(S(=O)(=O)c2cnc[nH]2)C1)N(CCc1ccccc1)Cc1ccccc1 (stereo not drawn) | 9.1%
CC1=NN(c2ccccc2)C(=O)/C1=C/C=C/c1ccc(N(C)C)cc1 | 14.6%
Fc1ccc(F)c(C2=NNC(=Nc3ccccc3F)SC2)c1 | 22.5%
Cc1cccnc1Nc1nc(-c2ccc(O)c(O)c2)cs1 | 52.3% (active)
COc1ccc(-c2n[nH]c(C)c2-c2ccc(Cl)cc2)c(O)c1OC | 6.7%
NC(=O)c1ccc(C(=O)c2ccc([N+](=O)[O-])cc2)cc1 | -7.1%
CCOc1cccc(OCCOCCOc2ccccc2C(C)=O)c1 | 4.1%
O=C(NCC1CCCO1)C1CC1(c1ccccc1)c1ccccc1 (stereo not drawn) | 108% (active)
CCOC(=O)C1=C(N)Oc2cc(C)n(C)c(=O)c2C1c1ccncc1 (stereo not drawn) | 10%
O=C1CNC(=O)c2c(nc3n2CCC3)N1 | -20.3%
O=c1[nH]c2cc3c(cc2cc1C(c1nnnn1CC1CCCO1)N1CCCC1)OCO3 (stereo not drawn) | -6.3%
Cc1cccc(C(C)C)c1NC(=O)COC(=O)Cc1ccsc1 | 9%
O=c1[nH]c2ccccc2n2c(-c3ccncc3)nnc12 | 1.8%
COc1ccc(CNC(=O)C/C(C)=N/NC(=O)Cc2ccc(OC)cc2)cc1 | -4%
O=C(Cn1cc(C(F)(F)F)ccc1=O)N/N=C/c1ccc(F)cc1 | -3.8%
COc1ccc(C(c2sc3nc(C)nn3c2O)N2CCc3ccccc3C2)cc1 (stereo not drawn) | 72.5% (active)
O=C(CSc1ccc2c(c1)OCCO2)Nc1cccc(S(=O)(=O)N2CCCCC2)c1 | 12.6%
Clc1ccccc1Sc1cnc2ccccc2n1 | 0.9%
S=c1[nH]nc(C2CCCCC2)n1/N=C/c1ccco1 | -1.6%
CCCCNC(=S)NNC(=O)c1csc(C)c1CC | -8.1%

Structure (SMILES) | inhibition
CCOc1cc(CNc2ncn[nH]2)ccc1OCC(=O)NC(C)(C)C | 7%
CCN(CC)c1ccc(C=Nc2ccccc2C)c(O)c1 | 27.1%
CN(C(=O)c1ccccn1)C1(C(=O)NC2CCCCC2)CCCCC1 | -7.7%
O=C(NC1CC1)c1sc2cc([N+](=O)[O-])ccc2c1Cl | 1.4%
COc1ccccc1-n1c(SCc2cc(=O)oc3cc(O)ccc23)nc2ccccc2c1=O | 8.3%
Cc1nc(-c2ccc(O)c(O)c2)cs1 | 47%
COc1ccc(N=Cc2c(O)ccc3ccccc23)cc1 | 37%
NC(=S)N/N=C/c1ccccc1[N+](=O)[O-] | 24.6%
CCOC(=O)N1CCN(S(=O)(=O)c2cccc3cccnc23)CC1 | -9.6%
C=CCn1c(SC/C=C/c2ccccc2)nnc1-c1sc(N)nc1C | 13.7%
c1cc2ccc3ccc(CN4CCOCC4)c4ccc(c1)c2c34 | -2.6%
COC(=O)Cn1c(=O)n(CCc2ccccc2)c(=O)c2c3c(sc21)CCCC3 | 23%
N#CC(c1cccc(Cl)c1)c1ncc(C(F)(F)F)cc1Cl (stereo not drawn) | 9.9%
Cc1cccc(NCCC(=O)c2ccc([N+](=O)[O-])cc2)c1C | 76.2% (active)
COc1ccc(C(=O)OCC[N+]2(C)CCOCC2)cc1 | -0.9%
C[N+](C)(C)CCCNC(=O)c1ccc(/C=N/O)nc1 | 83.5% (active)
Cc1cc(C)c(C#N)c(Cl)n1 | 21%
COc1ccc(Nc2cc(C)nc3ccccc23)cc1 | 16%
CCOC(=O)c1cnc2c(ccc3ccccc32)c1NCCO | 103% (active)
Cc1ccc(-n2c(=S)[nH]c3sc4c(c3c2=O)CCC4)cc1 | 2.3%

Structure (SMILES) | inhibition
CCOc1ccc(NC(=S)Nc2cccc3cnccc23)cc1 | 64.9% (active)
CCN1C(=O)C(CC(=O)Nc2ccc(OC)cc2)N(CCc2ccc(OC)cc2)C1=S (stereo not drawn) | -4.1%
CCOC(=O)C(=O)Nc1sc(C(=O)N2CCOCC2)c(C)c1C#N | 2.7%
COc1ccc(/C=N/Nc2cc(N(C)C)nc(N(C)C)n2)cc1 | 61.2% (active)
C=C(C)CSc1nnc2n(N)c(=O)c3ccccc3n12 | -4.8%
CCOC(=O)c1c(NCC2CCCO2)c2ccccc2[nH]c1=O (stereo not drawn) | -8.8%
COc1ccc(C(C(=O)NC2CCCC2)N(Cc2cccs2)C(=O)c2ccn[nH]2)cc1OC (stereo not drawn) | 11.2%
CCN(CC)S(=O)(=O)c1ccc2c(c1)nc(CCC(=O)Nc1ccc(N3CCOCC3)cc1)n2C | 3.7%
COc1cccc(S(=O)(=O)N2CCOCC2)c1 | 1.2%
Cc1cc(C(=O)Nc2cccc3ccccc23)n(-c2ccccc2)n1 | -11.6%
COc1ccccc1-c1nnc(NC(=O)C(C)Sc2nncn2C)s1 (stereo not drawn) | -2.1%
O=C(CCCc1c[nH]c2ccccc12)NCC1COc2ccccc2O1 (stereo not drawn) | -0.7%
COCCn1cc(C(=O)c2cc(Br)ccc2O)cc(C#N)c1=O | -5.8%
COc1ccc(O)c(/C=N/n2c(-c3ccco3)csc2=Nc2cccnc2)c1 | 11.8%
CC1C(=O)Nc2ccccc2N1C(=O)C1CC1 (stereo not drawn) | -18%
CCc1ccc2nc(NC(=O)Cn3cnc4ccccc4c3=O)sc2c1 | -4%
C=CCn1c(NC(=O)c2ccc(Br)o2)c(C(=O)OCC)sc1=S | 50.7% (active)
CCOC(=O)C1=C(C)N(C)C(=O)NC1c1c(C)nn(-c2ccc(C)cc2)c1Cl (stereo not drawn) | -6.5%
